Reference: PubChem BioAssay AID2235 (The Scripps Research Institute Molecular Screening Center, 2010)
The whole screen tested about 320,000 compounds, of which about 2,800 (0.88%) were called active. This is one part of a sample in which actives are shown more often than they occur. Values without a mark were called inactive.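 Rule for the calls: active = inhibition above the mean inhibition of all tested compounds plus 3 SD, computed separately for each screening campaign (cut at about 15% in these data); inactive = the rest.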

target: Serine/threonine-protein phosphatase PP1-alpha catalytic subunit (Homo sapiens) (UniProt P62136); assay: PP1-alpha phosphatase inhibitors, primary screen, counter-screen for PP5 inhibitor project, biochemical, fluorescence, OMFP substrate, single point (AID 2235); conditions: purified PP1alpha, at 6.7 µM, hits give high values
Sequence (P62136 whole entry, looked up): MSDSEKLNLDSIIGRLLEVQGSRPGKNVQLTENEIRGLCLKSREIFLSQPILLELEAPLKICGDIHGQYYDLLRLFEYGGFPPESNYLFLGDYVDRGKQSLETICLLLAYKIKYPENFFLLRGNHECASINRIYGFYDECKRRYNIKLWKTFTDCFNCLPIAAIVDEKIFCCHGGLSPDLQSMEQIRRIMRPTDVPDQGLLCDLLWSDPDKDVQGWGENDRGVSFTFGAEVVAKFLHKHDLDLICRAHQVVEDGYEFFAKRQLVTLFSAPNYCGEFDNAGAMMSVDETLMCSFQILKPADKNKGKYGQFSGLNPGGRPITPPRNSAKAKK

| Compound | inhibition |
| --- | --- |
| COC(=O)C1=C(c2cccc(OCc3ccccc3)c2)C[C@@H]2CC[C@H]1N2C(=O)NNCc1ccccc1 | 7.24% |
| CC(C)Nc1nc(Cl)nc(NC(C)C)n1 | -5.49% |
| O=C(O)c1ccccc1NC(=O)C1C2CCC(O2)C1C(=O)O (stereo not given) | 33.1% (active) |
| Cc1ccc(Cn2c(C)c3cnn(CC(=O)N4CCC5(CC4)OCCO5)c(=O)c3c2C)cc1 | 10.3% |
| CCOP(=O)(OCC)C(O)c1ccc(OC)cc1OC (stereo not given) | 47.2% (active) |
| O=c1[nH]c(CN2CC=C(c3ccccc3)CC2)nc2scc(-c3cccs3)c12 | 18.9% (active) |
| CC(=O)Nc1ccc(C(=O)C(Cc2ccccc2)N(C)C)cc1 (stereo not given) | -0.99% |
| Cc1ccc(C2CN(C)CC2C(=O)c2ccc(F)cc2)cc1 (stereo not given) | -2.93% |
| CNC(=O)Nc1ccc(C(O)(C(=O)OC)C(F)(F)F)cc1 (stereo not given) | 1.95% |
| CCOP(=O)(OCC)C(NC(=O)c1ccc(OC)cc1)C(Cl)(Cl)Cl (stereo not given) | 0.9% |
| Cc1ccc(-c2nn(CCC#N)cc2C(=O)O)cc1C | 0.33% |
| CCOP(=O)(OCC)C(NC(=O)c1ccc(C)cc1)C(Cl)(Cl)Cl (stereo not given) | -1.96% |
| Cc1ccc(P(=S)(c2ccc(C)o2)N2CCOCC2)o1 | 3.58% |
| COCc1cc(OC(=O)N(C)C)nc(-c2ccc(C)c(Cl)c2)n1 | -1.37% |
| COC(=O)C1=C(c2cc3ccccc3o2)C[C@@H]2CC[C@H]1N2C(=O)NC1CCCCC1 | -1% |
